GCN5L2 inh – GCN5L2 (KAT2A) acetyltransferase inhibition. Q92830. GCN5L2 HAT assay, ThioGlo1 CoA-SH fluorescence. Potency, µM (top dose mostly 58.9 µM), hits mostly inhibitors. 0.21% of 390,000 active. AID 504327
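Compounds, pin-transferred from DMSO stocks, meet 20nM GCN5L2 for 15 min before the reaction begins with H3(1-25) peptide (75uM) and acetyl-CoA (70uM). Thiol-reactive ThioGlo1 reports CoA release over 20 min at room temperature.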
12-LOX inh – blocks human arachidonate 12S-lipoxygenase; purified 12hLO, xylenol orange hydroperoxide absorbance; Potency, µM (series often up to 108 µM), most hits filed as inhibitors; 1.1% of 580,000 active
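Purified human 12hLO (150 nM final) in 25 mM Hepes, 0.01% Triton X-100, pH 7.0 was preincubated 15 min at room temperature with compound. Then 40 uM arachidonic acid was added, 30 min. Hydroperoxide was read by Fe-XO absorbance ratio 573/405 nm.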
PLK1 PBD block – PLK1 (human) polo-box domain binding inhibition; P53350; Plk1 PBD binding of FITC phosphopeptide, fluorescence polarization; Potency, µM, hits mostly inhibitors; 2.8% of 360,000 active; AID 720504; note: series mostly up to about 57 µM; nearly all actives have a fitted effect of over 65% in size
Target sequence (P53350 whole entry, looked up, the tested form may be a part): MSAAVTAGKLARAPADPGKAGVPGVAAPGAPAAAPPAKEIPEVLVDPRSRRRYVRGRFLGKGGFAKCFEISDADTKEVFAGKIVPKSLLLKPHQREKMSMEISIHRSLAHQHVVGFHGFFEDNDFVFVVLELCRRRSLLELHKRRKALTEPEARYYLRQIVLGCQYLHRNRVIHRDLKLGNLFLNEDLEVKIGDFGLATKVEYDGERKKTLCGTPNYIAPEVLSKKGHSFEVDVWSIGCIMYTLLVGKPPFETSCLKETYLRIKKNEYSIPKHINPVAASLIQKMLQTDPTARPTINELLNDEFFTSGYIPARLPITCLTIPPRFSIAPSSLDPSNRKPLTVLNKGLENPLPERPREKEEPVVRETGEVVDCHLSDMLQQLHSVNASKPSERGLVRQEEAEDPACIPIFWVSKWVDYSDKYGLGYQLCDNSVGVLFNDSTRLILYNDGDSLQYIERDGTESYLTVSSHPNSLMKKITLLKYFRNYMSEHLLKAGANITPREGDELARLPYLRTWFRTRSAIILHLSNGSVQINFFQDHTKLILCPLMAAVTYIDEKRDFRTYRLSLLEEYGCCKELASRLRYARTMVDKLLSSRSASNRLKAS
VDR inh – blocks the human vitamin D receptor; P11473; VDR-SRC2-3 peptide fluorescence polarization, 2 h; Potency, µM, most hits filed as inhibitors; 0.93% of 400,000 active
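Compounds are added to VDR with labelled SRC2-3 coactivator peptide and held 2 h at room temperature. Inhibition of the VDR–peptide interaction is then read as a change in fluorescence polarization.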
VDR confirm – confirmation of human vitamin D receptor inhibitors; VDR-coactivator inhibition assay, qHTS confirmation; 89% of 840 active; shares compounds with VDR inh; Potency, µM, hits mostly inhibitors
VDR FP – confirmation of human VDR-coactivator binding inhibitors, fluorescein label; VDR-coactivator binding, fluorescein fluorescence polarization; shares compounds with VDR inh; Potency, µM (highest dose often 57.1 µM), usual class: inhibitors; 48% of 840 active
VDR bla – confirmation of human vitamin D receptor inhibitors in reporter cells | shares compounds with VDR inh | 23% of 840 active | AID 602202 | Potency, µM (doses to about 46.1 µM), hits mostly inhibitors | VDR beta-lactamase reporter cells, FRET ratio; cells co-treated with VDR agonist LG190178
VDR viability – cytotoxic in counter-screen for VDR inhibitors; shares compounds with VDR inh; Potency, µM (highest dose often 48.3 µM), actives largely listed as cytotoxic; 18% of 840 active; cytotoxicity counter-screen, cell viability, qHTS; note: nearly all actives have a fitted effect of over 75% in size
Of the large screens only hits and unclear results are named; the others gave an inactive call (follow-up assays come after a bar, where shown). Rows were chosen to be rich in hits. Some 3% of all compounds tested hit in one or more screens of this group. Calls come from the whole dose curve; as a rule, active = well fitted curve in the direction sought with a large enough effect; inconclusive = small, poorly fitted or top-dose-only effect, or another doubt; inactive = no such curve, though single readings can be large; an effect the other way counts as inactive or inconclusive.

CC(CCc1ccccc1)NC(=O)C1(c2ccccc2)CCCC1 (stereo not given)	none (no result: GCN5L2 inh, PLK1 PBD block, VDR inh)
O=C(Nc1ccc(-c2nc3ccccc3o2)cc1)c1ccc(Cl)c([N+](=O)[O-])c1	none (no result: GCN5L2 inh, PLK1 PBD block, VDR inh)
COc1ccc(C=CC(=O)c2ccc(OCc3ccccc3)c(OC)c2)cc1OC	none (no result: GCN5L2 inh, VDR inh)
CCOC(=O)C1C(=O)NC(SCC(=O)Nc2nccs2)=C(C#N)C1c1ccccc1OCC (stereo not given)	PLK1 PBD block 2.7µM, VDR inh 35µM (no result: 12-LOX inh) | VDR confirm 12 | VDR FP inconclusive | VDR bla inactive | VDR viability inconclusive
O=C(/C=C/c1ccc(Cl)cc1)c1ccccc1O	none (no result: GCN5L2 inh, PLK1 PBD block, VDR inh)
CCCn1c(=O)c2ccccc2n2c(=S)[nH]nc12	none
CCCCCC1C(=O)N2C=C(c3ccccc3)c3ccccc3N2C1=O (stereo not given)	12-LOX inh inconclusive, PLK1 PBD block inconclusive, VDR inh 22µM (no result: GCN5L2 inh) | VDR confirm 4.7 | VDR FP 4µM | VDR bla inactive | VDR viability inactive
N#C/C(=C/c1ccc(-c2ccccc2)cc1)C(N)=O	none (no result: GCN5L2 inh, PLK1 PBD block, VDR inh)
Cn1c2ccccc2c2nnc(SCc3ccc(F)cc3Cl)nc21	none (no result: GCN5L2 inh, PLK1 PBD block, VDR inh)
Cc1cc(C)c2[nH]c(C)c(CN3CC4(C)CC3CC(C)(C)C4)c(=O)c2c1 (stereo not given)	none (no result: GCN5L2 inh, PLK1 PBD block, VDR inh)
Cc1onc(-c2ccccc2)c1C(=O)Nc1nnc(COc2ccc(Cl)cc2)s1	GCN5L2 inh inconclusive, PLK1 PBD block 1.34µM, VDR inh 20µM (no result: 12-LOX inh) | VDR confirm 6.7 | VDR FP inconclusive | VDR bla inactive | VDR viability inactive
COc1ccccc1OC(=O)CCc1nc2ccccc2s1	PLK1 PBD block inconclusive
O=C1/C(=C/c2ccccn2)COc2ccccc21	VDR inh inconclusive | VDR confirm 13 | VDR FP 22µM | VDR bla inconclusive | VDR viability inactive
COC(=O)c1cc(OCc2cccc(Br)c2)cc(C(=O)OC)c1	none (no result: GCN5L2 inh, PLK1 PBD block, VDR inh)
CCOC(=O)C1=C(Cc2ccc(Cl)cc2)C(=O)c2ccccc2C1=O	PLK1 PBD block 4.74µM, VDR inh 6.31µM (no result: 12-LOX inh) | VDR confirm 1.78 | VDR FP inconclusive | VDR bla 23.1µM | VDR viability inconclusive
O=C(/C=C/c1ccc(OCc2ccccc2)c(OCc2ccccc2)c1)c1cccnc1	VDR inh inconclusive | VDR confirm 7.08 | VDR FP 3.98µM | VDR bla inactive | VDR viability inactive
CN(CCO)c1cc(Sc2nc3ccccc3s2)c2nonc2c1[N+](=O)[O-]	12-LOX inh inconclusive, PLK1 PBD block 1.89µM, VDR inh 25.1µM | VDR confirm 6.7 | VDR FP 3.55µM | VDR bla inconclusive | VDR viability 3.16µM
CCOC(=O)/C(=C\c1ccc(Cl)cc1)c1nc2sc(C)c(C)c2c(=O)[nH]1	12-LOX inh inconclusive, PLK1 PBD block 7.5µM, VDR inh 25µM | VDR confirm 5.3 | VDR FP inconclusive | VDR bla inconclusive | VDR viability 15µM
Cc1cnc(CNc2ccnc(-c3ccoc3)n2)cn1	12-LOX inh inconclusive, VDR inh inconclusive (no result: PLK1 PBD block)
CC(C)CN1CCOC(CNC(=O)CSc2cc(C(=O)NC3CC3)c3ccccc3n2)C1 (stereo not given)	none (no result: GCN5L2 inh, PLK1 PBD block, VDR inh)
Oc1ccc(C2=NN(c3ccccc3)C(c3ccc(F)cc3)C2)cc1 (stereo not given)	12-LOX inh inconclusive
O=[N+]([O-])c1ccc(Nc2ccccn2)c([N+](=O)[O-])c1	none
CCOC(=O)c1[nH]cc(-c2ccccc2)c1N1CCOCC1	12-LOX inh inconclusive, PLK1 PBD block 5.32µM, VDR inh 22.4µM | VDR confirm 21.2 | VDR FP inconclusive | VDR bla inactive | VDR viability inconclusive
CCN(Cc1ccc(C(N)=O)cc1)C1CCCC1	none (no result: GCN5L2 inh, PLK1 PBD block, VDR inh)
O=[N+]([O-])c1c(Nc2ccc(O)cc2)cc(Cl)c2nonc12	12-LOX inh inconclusive, PLK1 PBD block 1.7µM, VDR inh inconclusive | VDR confirm 2.5 | VDR FP 2µM | VDR bla inconclusive | VDR viability 9.5µM
O=C(C[n+]1csc2ccccc21)c1cccc([N+](=O)[O-])c1	none (no result: GCN5L2 inh, 12-LOX inh, PLK1 PBD block, VDR inh) | VDR confirm inconclusive | VDR FP inconclusive | VDR bla inactive | VDR viability inactive
O=C1C(Cl)=C(NC(=O)c2ccccc2)C(=O)C(Cl)=C1NC(=O)c1ccccc1	GCN5L2 inh inconclusive, 12-LOX inh inconclusive, PLK1 PBD block 1.3µM, VDR inh 35µM | VDR confirm 4.2 | VDR FP inconclusive | VDR bla 3.7µM | VDR viability 12µM
C(=C\c1ccccn1)/c1ccccn1	PLK1 PBD block inconclusive, VDR inh inconclusive
O=C(Oc1oc(-c2ccco2)nc1C=Nc1ccccc1)c1ccco1	PLK1 PBD block 3µM, VDR inh 28µM (no result: 12-LOX inh) | VDR confirm 6 | VDR FP inconclusive | VDR bla inconclusive | VDR viability inactive
CCc1ccc(S(=O)(=O)Nc2ccc(O)c3ccccc23)cc1	PLK1 PBD block inconclusive, VDR inh inconclusive | VDR confirm 3 | VDR FP 8.9µM | VDR bla inconclusive | VDR viability inconclusive
CN(C)c1ccc(C(=S)N2CCN(c3ccc([N+](=O)[O-])cc3)CC2)cc1	GCN5L2 inh inconclusive, 12-LOX inh inconclusive, PLK1 PBD block 10.6µM, VDR inh 79.4µM | VDR confirm 26.7 | VDR FP inconclusive | VDR bla inactive | VDR viability inactive
COc1ccc(S(=O)(=O)NC2CC(C)(C)NC(C)(C)C2)cc1	none
CCCN1CCCCC12Cc1ccccc1CN(C(=O)C1CCCC1)C2 (stereo not given)	none (no result: GCN5L2 inh, PLK1 PBD block, VDR inh)
CCOc1cc(/C=C\c2[nH]c(=O)[nH]c(=O)c2[N+](=O)[O-])ccc1OC(C)CC (stereo not given)	VDR inh 11.2µM | VDR confirm 8.44 | VDR FP inactive | VDR bla inconclusive | VDR viability inactive
CC1=NN(c2ccccc2)C(=O)/C1=C\C=C\c1ccccc1	GCN5L2 inh inconclusive, 12-LOX inh inconclusive, VDR inh 40µM | VDR confirm 19 | VDR FP inconclusive | VDR bla inconclusive | VDR viability inactive
CN(C)c1cc(Nc2ccc(O)cc2)c([N+](=O)[O-])c2nonc12	PLK1 PBD block inconclusive
N#Cc1ccc(CSc2nccc(C(F)(F)F)n2)cc1	none (no result: GCN5L2 inh, PLK1 PBD block, VDR inh)
O=C(CSc1nc2ccccc2s1)Nc1nc2ccccc2s1	none (no result: GCN5L2 inh, PLK1 PBD block, VDR inh)
N#Cc1ccc(/C=C/C(=O)c2cccnc2)cc1	PLK1 PBD block inconclusive, VDR inh 11.2µM | VDR confirm 8.44 | VDR FP inconclusive | VDR bla inconclusive | VDR viability inconclusive
Cc1ccc(C(NC(=O)COc2ccccc2C(N)=O)c2cccs2)cc1 (stereo not given)	none (no result: GCN5L2 inh, PLK1 PBD block, VDR inh)
O=C(/C=C/c1ccc(F)cc1)c1ccccc1Br	VDR inh 32µM | VDR confirm 12 | VDR FP inconclusive | VDR bla inconclusive | VDR viability inconclusive
